Read-out in test [1]: sulfotransferase 2A1 (SULT2A1), SULT2A1 (gene 6822)
The experiment in a line: LTEA_HepaRG_SULT2A1: Life Technologies and Expression Analysis (LTEA) Assay for sulfotransferase 2A1 (SULT2A1) using HepaRG (AID 2283531; active means hit-call score of the fitted dose curve at least 0.9, where 1 is the maximum; inactive means score below 0.9). The settings on record: mRNA level, 48 h; actives raise or lower the signal. A digest of the protocol: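 Gene-expression endpoint in a human liver cell line: SULT2A1 mRNA change after 48 h chemical treatment, curves fitted in both directions relative to 0.5% DMSO vehicle. Concentrations spanned eight half-log steps from 100 uM.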

Read-out in test [2]: Transforming Growth Factor (TGFA), TGFA (gene 7039)
The test is described as follows: LTEA_HepaRG_TGFA: Life Technologies and Expression Analysis (LTEA) Assay for Transforming Growth Factor (TGFA) using HepaRG (AID 2283532; active means hit-call score of the fitted dose curve at least 0.9, where 1 is the maximum; inactive means score below 0.9). The conditions noted are these: mRNA level, 48 h; actives raise or lower the signal. A digest of the protocol: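 Differentiated human HepaRG cells, plated 48 h then switched to serum-free induction medium, were exposed in duplicate for 48 h to 8-point half-log series from 100 uM in 0.5% DMSO. TGFA mRNA measured by qRT-PCR, normalized to ACTB/GAPDH/POLR2A, bidirectional fit versus DMSO.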

Read-out in test [3]: Transforming Growth Factor (TGFB1), TGFB1 (gene 7040)
The test is described as follows: LTEA_HepaRG_TGFB1: Life Technologies and Expression Analysis (LTEA) Assay for Transforming Growth Factor (TGFB1) Transporter using HepaRG (AID 2283533; active means hit-call score of the fitted dose curve at least 0.9, where 1 is the maximum; inactive means score below 0.9). The settings on record: mRNA level, 48 h; actives raise or lower the signal. Summed up: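 Eight-point concentration-response (max 100 uM, half-log) in HepaRG under serum-free induction conditions, 48 h. TGFB1 mRNA by qRT-PCR, housekeeping-normalized.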

Read-out in test [4]: Tumor necrosis factor receptor 1 (TNFRSF1A), TNFRSF1A (gene 7132)
The test is described as follows: LTEA_HepaRG_TNFRSF1A: Life Technologies and Expression Analysis (LTEA) Assay for Tumor necrosis factor receptor 1 (TNFRSF1A) using HepaRG (AID 2283535; active means hit-call score of the fitted dose curve at least 0.9, where 1 is the maximum; inactive means score below 0.9). The settings on record: mRNA level, 48 h; actives raise or lower the signal. A digest of the protocol: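 Assay uses 48 h chemical treatment of differentiated HepaRG monolayers, tested in duplicate at eight concentrations from 100 uM downward in 0.5% DMSO. mRNA is normalized to ACTB, GAPDH and POLR2A, with induction or suppression fitted relative to vehicle.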

Read-out in test [5]: Thyroid Hormone Responsive (THRSP), THRSP (gene 7069)
The experiment in a line: LTEA_HepaRG_THRSP: Life Technologies and Expression Analysis (LTEA) Assay for Thyroid Hormone Responsive (THRSP) using HepaRG (AID 2283536; active means hit-call score of the fitted dose curve at least 0.9, where 1 is the maximum; inactive means score below 0.9). The conditions noted are these: mRNA level, 48 h; actives raise or lower the signal. Summed up: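 Differentiated human HepaRG cells were exposed in duplicate for 48 h in serum-free induction medium to eight concentrations (top 100 uM, half-log steps, 0.5% DMSO). Expression was quantified by TaqMan qRT-PCR, normalized to ACTB, GAPDH and POLR2A, with bidirectional fitting against DMSO.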

Read-out in test [6]: Cellular tumor antigen p53 (Homo sapiens) (UniProt P04637)
The test is described as follows: LTEA_HepaRG_TP53: Life Technologies and Expression Analysis (LTEA) Assay for Tumor Protein P53 (TP53) using HepaRG (AID 2283537; active means hit-call score of the fitted dose curve at least 0.9, where 1 is the maximum; inactive means score below 0.9). The conditions noted are these: mRNA level, 48 h; actives raise or lower the signal. Summed up:
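Differentiated HepaRG cells in serum-free induction medium exposed 48 h in duplicate to 8 half-log concentrations, top 100 uM, 0.5% DMSO. TP53 mRNA by TaqMan qRT-PCR (Fluidigm), normalized to ACTB, GAPDH, POLR2A; fitted bidirectionally versus DMSO.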

Read-out in test [7]: UDP glucuronosyltransferase (UGT1A1), UGT1A1 (gene 54658)
The test is described as follows: LTEA_HepaRG_UGT1A1: Life Technologies and Expression Analysis (LTEA) Assay for UDP glucuronosyltransferase (UGT1A1) using HepaRG (AID 2283538; active means hit-call score of the fitted dose curve at least 0.9, where 1 is the maximum; inactive means score below 0.9). The conditions noted are these: mRNA level, 48 h; actives raise or lower the signal. A digest of the protocol: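 Readout is UGT1A1 transcript level by qRT-PCR, normalized to three housekeeping genes, after 48 h chemical treatment of HepaRG cells. Concentrations ran from 100 uM down in half-log steps with 0.5% DMSO, and gain or loss relative to DMSO was fitted.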

Read-out in test [8]: UDP glucuronosyltransferase (UGT1A6), UGT1A6 (gene 54578)
The experiment in a line: LTEA_HepaRG_UGT1A6: Life Technologies and Expression Analysis (LTEA) Assay for UDP glucuronosyltransferase (UGT1A6) using HepaRG (AID 2283539; active means hit-call score of the fitted dose curve at least 0.9, where 1 is the maximum; inactive means score below 0.9). The conditions noted are these: mRNA level, 48 h; actives raise or lower the signal. Summed up:
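Measures mRNA change in HepaRG hepatic cells exposed 48 h to chemicals (eight-point, maximum 100 uM, 0.5% DMSO vehicle) in serum-free induction medium. Expression normalized to endogenous controls; DMSO served as negative control and baseline.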

Read-out in test [9]: X-box binding protein 1 (XBP1), XBP1 (gene 7494)
The experiment in a line: LTEA_HepaRG_XBP1: Life Technologies and Expression Analysis (LTEA) Assay for X-box binding protein 1 (XBP1) using HepaRG (AID 2283540; active means hit-call score of the fitted dose curve at least 0.9, where 1 is the maximum; inactive means score below 0.9). The conditions noted are these: mRNA level, 48 h; actives raise or lower the signal. Summed up:
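Eight concentrations (half-log, highest 100 uM, 0.5% DMSO) tested in duplicate on HepaRG cells over 48 h in serum-free induction medium; qRT-PCR of XBP1 normalised to ACTB, GAPDH, POLR2A.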

Test [10] is described as follows: LTEA_HepaRG_LDH_cytotoxicity: Cytotoxicity Assessment in the Life Technologies and Expression Analysis (LTEA) Assay (AID 2283563).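 On AC50: LDH activity released into spent culture medium as a marker of cell death.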 A digest of the protocol: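 Spent-medium LDH after 48 h chemical exposure of HepaRG cells in serum-free induction medium; eight concentrations, half-log dilutions from 100 uM, duplicate wells, fitted upward relative to 0.5% DMSO.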
A short description of test [11]: ATG_XTT_Cytotoxicity: Cytotoxicity Assessment in the Attagene TRANS-FACTORIAL HepG2 Assay (AID 2283584). A digest of the protocol:
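24 h chemical exposure of reporter-transfected HepG2; XTT signal loss vs DMSO indicates cytotoxicity.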

Test [12] concerns the target Cellular tumor antigen p53 (Homo sapiens) (UniProt P04637). The experiment in a line: TOX21_p53_BLA_p2_ratio: Tox21 HCT-116 p53 Agonism Beta-lactamase Assay, Ratio, Phase 2 (AID 2283592). Summed up: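 Human colon HCT116 cells with an inducible p53 beta-lactamase reporter are exposed to test chemicals for 16 h at 37C. Reporter induction is read as the 460/530 nm emission ratio after CCF4-AM loading, normalized to DMSO.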

Test [13] can be described thus: TOX21_p53_BLA_p3_viability: Viability Assessment in the Tox21 HCT-116 p53 Agonism Beta-lactamase Assay, Phase 3 (AID 2283593).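 Further: cells exposed to compound for 16 h before reading.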 A digest of the protocol:
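HCT-116 cells (4000/well) rested 5 h at 37C, then got DMSO compounds by pin tool (217-fold dilution) for 16 h at 37C, 5% CO2. After the bla read, CellTiter-Glo was added and luminescence read at 30 min, room temperature.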

Test [14] concerns the target Cellular tumor antigen p53 (Homo sapiens) (UniProt P04637). The test is described as follows: TOX21_p53_BLA_p3_ratio: Tox21 HCT-116 p53 Agonism Beta-lactamase Assay, Ratio, Phase 3 (AID 2283596). A digest of the protocol: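 HCT116 p53-bla cells (4000/well) given compound in DMSO (217-fold dilution) after 5 h, incubated 16 h at 37C. CCF4-AM substrate 2 h at room temperature; 460/530 nm emission ratio, gain fitted against DMSO.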

Test [15] can be described thus: TOX21_p53_BLA_p4_viability: Viability Assessment in the Tox21 HCT-116 p53 Agonism Beta-lactamase Assay, Phase 4 (AID 2283597).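 Further: hits lower the luminescence signal meaning cytotoxicity.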 A digest of the protocol: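 Luminescent ATP readout (CellTiter-Glo, 30 min, room temperature) in the same wells as the p53 bla ratio. HCT116 cells were treated for 16 h at 37C with DMSO-dissolved compounds.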
Test [16] has as its target Cellular tumor antigen p53 (Homo sapiens) (UniProt P04637). The experiment in a line: TOX21_p53_BLA_p5_ratio: Tox21 HCT-116 p53 Agonism Beta-lactamase Assay, Ratio, Phase 5 (AID 2283599). Summed up: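 HCT-116 cells carrying a p53-inducible beta-lactamase reporter were seeded at 4000 cells/well and dosed after 5 h with compound in DMSO (217-fold dilution). After 16 h at 37C, CCF4-AM substrate was added for 2 h, and the 460/530 nm emission ratio was scored as gain-of-signal versus DMSO.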

Test [17] can be described thus: TOX21_p53_BLA_p5_viability: Viability Assessment in the Tox21 HCT-116 p53 Agonism Beta-lactamase Assay, Phase 5 (AID 2283600). Summed up:
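Seeded cells (4000/well) settle 5 h before compound addition. Plates then incubate 16 h at 37C, receive FRET substrate for 2 h, and finally CellTiter-Glo, with luminescence measured after a 30 min room-temperature incubation.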

Test [18] has as its target Cellular tumor antigen p53 (Homo sapiens) (UniProt P04637). The experiment in a line: TOX21_p53_BLA_p4_ratio: Tox21 HCT-116 p53 Agonism Beta-lactamase Assay, Ratio, Phase 4 (AID 2283601). A digest of the protocol: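 HCT116 cells carrying an inducible beta-lactamase reporter were plated at 4000 cells/well, rested 5 h, then exposed to compounds in DMSO (217-fold dilution) for 16 h at 37C. CCF4-AM substrate was loaded 2 h at room temperature; 460/530 nm emission ratio scored gain-of-signal versus DMSO.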

Read-out in test [19]: TIMP1, TIMP1 (gene 7076)
The test is described as follows: LTEA_HepaRG_TIMP1: Life Technologies and Expression Analysis (LTEA) Assay for TIMP1 using HepaRG (AID 2283534; active means hit-call score of the fitted dose curve at least 0.9, where 1 is the maximum; inactive means score below 0.9). The settings on record: mRNA level, 48 h; actives raise or lower the signal. Summed up: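 TIMP1 induction or repression in HepaRG cells after 48 h chemical exposure (eight concentrations, highest 100 uM), assessed by normalized qRT-PCR with bidirectional fitting to DMSO controls.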

SMILES strings stand for the structures. Inconclusive results are not listed. Calls of active or inactive are those of the source. How the source made its calls, unless noted: active means hit-call score of the fitted dose curve at least 0.9, where 1 is the maximum; inconclusive means response in the unintended direction; inactive means score below 0.9.

Sequence of Cellular tumor antigen p53 (Homo sapiens) (P04637 whole entry, looked up): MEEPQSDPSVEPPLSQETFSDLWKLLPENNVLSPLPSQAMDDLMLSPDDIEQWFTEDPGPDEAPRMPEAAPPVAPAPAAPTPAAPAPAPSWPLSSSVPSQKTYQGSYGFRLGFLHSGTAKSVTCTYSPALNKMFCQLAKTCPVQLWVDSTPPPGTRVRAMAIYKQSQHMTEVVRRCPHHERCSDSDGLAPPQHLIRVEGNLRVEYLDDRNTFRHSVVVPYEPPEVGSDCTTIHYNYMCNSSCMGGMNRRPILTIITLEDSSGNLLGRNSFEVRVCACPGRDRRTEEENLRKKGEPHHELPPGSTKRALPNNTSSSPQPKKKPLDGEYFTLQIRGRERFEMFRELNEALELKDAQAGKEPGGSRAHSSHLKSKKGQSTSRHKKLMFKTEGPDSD

Consider `Oc1ccccc1-c1ccccc1`, for which the result in test [1], in test [2], in test [3], in test [4], in test [5] and in test [6] was inactive. Moreover, the call in test [7], in test [8], in test [9], in test [10], in [11] and in test [12] was inactive. Besides, the outcome in test [13], in test [14], in test [15], in test [16], in [17] and in [18] was inactive.

With `COC(=O)N(OC)c1ccccc1COc1ccn(-c2ccc(Cl)cc2)n1`, the AC50 in [1] was 78.7 µM (active); in test [2] it was 78.5 µM (active); in test [3], 50 µM (active); in [19] it was 68.4 µM (active); in [4], 77.1 µM (active); in test [5], 7.22 µM (active). The AC50 is 78.5 µM (active) in test [6]; 82.4 µM (active) in test [7]; 73.3 µM (active) in [8]; 71.5 µM (active) in [10]; 1.09 µM (active) in test [12]; 1.51 µM (active) in [14]. The figures for the AC50 in test [16] and in test [18] were 1.9 µM (active) and 1.67 µM (active), respectively. The result in [9], in [11], in test [13], in [15] and in [17] was inactive.

Take `COP(=S)(OC)Oc1nc(Cl)c(Cl)cc1Cl`: the call in test [1], in test [2], in test [3], in [4], in [5] and in test [6] was inactive. The outcome in [7], in [8], in [9], in test [10], in [11] and in test [12] was inactive. In addition, the call in test [13], in [16], in test [17] and in test [18] was inactive.

`CCc1nn(C)c(C(=O)NCc2ccc(C(C)(C)C)cc2)c1Cl`: the AC50 is 26.8 µM (active) in [1]; 16.4 µM (active) in test [2]; 50 µM (active) in test [3]; 27.4 µM (active) in test [4]; 1.06 µM (active) in test [5]; 12.1 µM (active) in test [6]. Besides, the AC50 in [7] is 27.8 µM (active); in test [8], 37.1 µM (active); in test [9], 13.6 µM (active); in test [10] it was 27.3 µM (active); in test [12], 0.0232 µM (active); in test [15], 46.1 µM (active). Moreover, the values for the AC50 in test [17] and in test [18] were 46.1 µM (active) and 76.6 µM (active), respectively. In addition, the compound was called inactive in [13] and in [14].

Consider `CCON=C(CC)C1=C(O)CC(c2c(C)cc(C)cc2C)CC1=O` (configuration not stated), for which the call in [1], in test [2], in test [3], in [4], in test [6] and in test [8] was inactive. The outcome in test [9], in test [10], in test [12], in test [13], in test [14] and in test [15] was inactive. In addition, the result in test [16], in test [17] and in [18] was inactive. Besides, the half-maximal activity concentration (AC50) was 50 µM (active) in [5] and 27.9 µM (active) in test [7].

For the compound `COc1nc(C)nc(NC(=O)NS(=O)(=O)c2ccccc2Cl)n1`, the outcome in test [12], in [14], in test [17] and in [18] was inactive.

On to `Fc1ccc(Oc2ccnc3cc(Cl)cc(Cl)c23)cc1`, for which the result in test [1], in [2], in test [4], in test [6], in [8] and in test [9] was inactive. The result in test [10], in test [13], in [15] and in [17] was inactive. The AC50 in test [3] was 50 µM (active); in test [5], 76.2 µM (active); in test [7], 13.3 µM (active); in test [12], 79.3 µM (active); in test [14], 89.1 µM (active); in test [16] it was 88.9 µM (active). Also, the AC50 in [18] was 81.6 µM (active).
